Source: PubChem BioAssay AID1159580 (chemical genetic matrix, 2015)
In all, about 5,500 compounds went through this assay and about 2,000 (36%) were called active. Not shown: some 18% with an inconclusive outcome. Cut-off read from the data, not from the text of the source: active = normalized growth mostly below about 0.91 (no sharp cut-off); inconclusive = no clear call, values can overlap the other calls; inactive = mostly above about 0.92. The list shows a part of the results.

Assay: chemical genetic growth profiling, strain panel (AID 1159580);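 note: tested at 20 µM; growth read once vehicle control cultures reached saturation at 30 °C; 1 = growth at the plate median or of vehicle wells; lower values mean less growth of the strain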
Settings: S. cerevisiae deletion strains, growth OD

Measured: normalized growth

C[C@@H]1CC2C3CCC4=CC(=O)C=C[C@]4(C)[C@@]3(F)[C@@H](O)C[C@]2(C)[C@H]1C(=O)CO (stereo not given in full)
inactive: locus YAL021C, strain ccr4, stronger effect = lower value 1 | locus YAL026C, strain drs2, stronger effect = lower value 0.998 | locus YAL030W, strain snc1, stronger effect = lower value 0.998 | locus YBL061C, strain skt5, stronger effect = lower value 0.999 | locus YBR009C, strain hhf1, stronger effect = lower value 0.997 | locus YBR023C, strain chs3, stronger effect = lower value 0.995 | locus YBR171W, strain sec66, stronger effect = lower value 0.986 | locus YBR231C, strain swc5, stronger effect = lower value 0.988 | locus YBR279W, strain paf1, stronger effect = lower value 0.997 | locus YCL011C, strain gbp2, stronger effect = lower value 0.993 | locus YCL016C, strain dcc1, stronger effect = lower value 1.01 | locus YCL061C, strain MRC1, stronger effect = lower value 0.994 | locus YCL069W, strain vba3, stronger effect = lower value 1 | locus YCR088W, strain abp1, stronger effect = lower value 0.992 | locus YDL005C, strain med2, stronger effect = lower value 0.997 | locus YDL040C, strain nat1, stronger effect = lower value 0.996 | locus YDR001C, strain nth1, stronger effect = lower value 0.987 | locus YDR069C, strain doa4, stronger effect = lower value 0.999 | locus YDR137W, strain rgp1, stronger effect = lower value 0.979 | locus YDR159W, strain sac3, stronger effect = lower value 0.998 | locus YDR195W, strain ref2 0.965 | locus YDR297W, strain sur2, stronger effect = lower value 0.996 | locus YDR334W, strain swr1, stronger effect = lower value 1 | locus YDR335W, strain msn5, stronger effect = lower value 1 | locus YDR392W, strain spt3, stronger effect = lower value 0.976 | locus YEL003W, strain gim4, stronger effect = lower value 0.999 | locus YEL037C, strain rad23, stronger effect = lower value 1 | locus YEL061C, strain CIN8 (second series), stronger effect = lower value 0.996 | locus YER015W, strain faa2, stronger effect = lower value 0.999 | locus YER016W, strain bim1, stronger effect = lower value 1 | locus YER111C, strain swi4, stronger effect = lower value 0.982 | locus YER155C, strain BEM2 (second series), stronger effect = lower value 0.994 | locus YFR010W, strain ubp6, stronger effect = lower value 0.989 | locus YGL167C, strain pmr1, stronger effect = lower value 0.996 | locus YGL173C, strain kem1, stronger effect = lower value 0.987 | locus YGL227W, strain vid30, stronger effect = lower value 0.989 | locus YGL240W, strain doc1, stronger effect = lower value 1 | locus YGL253W, strain hxk2, stronger effect = lower value 1.01 | locus YHR013C, strain ard1, stronger effect = lower value 1 | locus YHR027C, strain rpn1, stronger effect = lower value 0.995 | locus YHR030C, strain SLT2, stronger effect = lower value 1.06 | locus YHR079C, strain IRE1, stronger effect = lower value 1.05 | locus YHR142W, strain chs7, stronger effect = lower value 1.01 | locus YJL092W, strain hpr5, stronger effect = lower value 0.998 | locus YJL095W, strain BCK1 (second series), stronger effect = lower value 1.01 | locus YJL095W, strain BCK1, stronger effect = lower value 0.98 | locus YJL115W, strain asf1, stronger effect = lower value 0.996 | locus YJL129C, strain trk1, stronger effect = lower value 1.01 | locus YJL154C, strain vps35, stronger effect = lower value 0.995 | locus YJL164C, strain tpk1, stronger effect = lower value 1.01 | locus YJL166W, strain qcr8, stronger effect = lower value 0.998 | locus YJL187C, strain SWE1, stronger effect = lower value 0.993 | locus YJR066W, strain TOR1, stronger effect = lower value 1.01 | locus YKL160W, strain elf1, stronger effect = lower value 1 | locus YKR026C, strain gcn3, stronger effect = lower value 0.982 | locus YKR091W, strain srl3, stronger effect = lower value 0.996 | locus YLL001W, strain dnm1, stronger effect = lower value 0.982 | locus YLL026W, stronger effect = lower value 0.988 | locus YLL041C, strain sdh2, stronger effect = lower value 0.999 | locus YLR027C, strain aat2, stronger effect = lower value 1.01 | locus YLR113W, strain HOG1, stronger effect = lower value 0.929 | locus YLR221C, strain rsa3, stronger effect = lower value 1.01 | locus YLR258W, strain gsy2, stronger effect = lower value 1 | locus YLR262C, strain YPT6 (second series), stronger effect = lower value 0.985 | locus YLR320W, strain mms22, stronger effect = lower value 0.992 | locus YLR342W, strain FKS1, stronger effect = lower value 1 | locus YLR357W, strain rsc2, stronger effect = lower value 0.999 | locus YLR370C, strain arc18, stronger effect = lower value 0.993 | locus YLR384C, strain iki3, stronger effect = lower value 1 | locus YML120C, strain ndi1, stronger effect = lower value 1 | locus YMR058W, strain fet3, stronger effect = lower value 1 | locus YMR125W, strain sto1, stronger effect = lower value 0.983 | locus YMR129W, stronger effect = lower value 0.995 | locus YMR205C, strain PFK2, stronger effect = lower value 0.973 | locus YMR231W, strain pep5, stronger effect = lower value 0.998 | locus YNL071W, strain lat1, stronger effect = lower value 0.999 | locus YNL183C, strain NPR1, stronger effect = lower value 0.992 | locus YNL209W, strain ssb2, stronger effect = lower value 1 | locus YNL248C, strain rpa49, stronger effect = lower value 0.999 | locus YNL322C, strain KRE1 (second series), stronger effect = lower value 1 | locus YNR049C, strain mso1, stronger effect = lower value 0.999 | locus YOR001W, strain rrp6, stronger effect = lower value 1.01 | locus YOR070C, strain gyp1, stronger effect = lower value 0.997 | locus YOR080W, strain dia2, stronger effect = lower value 0.991 | locus YOR083W, strain WHI5, stronger effect = lower value 1.01 | locus YOR106W, strain vam3, stronger effect = lower value 1.02 | locus YOR231W, strain MKK1, stronger effect = lower value 1.05 | locus YOR265W, strain rbl2, stronger effect = lower value 1 | locus YOR270C, strain vph1, stronger effect = lower value 1.01 | locus YOR290C, strain snf2, stronger effect = lower value 1 | locus YPL051W, strain arl3, stronger effect = lower value 0.999 | locus YPL078C, strain atp4, stronger effect = lower value 1.01 | locus YPL106C, strain sse1, stronger effect = lower value 1.01 | locus YPL240C, strain hsp82, stronger effect = lower value 0.982 | locus YPL256C, strain CLN2, stronger effect = lower value 1.04
